# Experimental data as given in paper PMC11447256.
# Assays:
# Coatomer subunit gamma-1 = Coatomer subunit gamma-1 (UniProt Q9Y678); test: cross-linking mass spectrometry
# [1] = target: T-complex protein 1 subunit delta (UniProt P50991); test: co-fractionation; cross-linking mass spectrometry
# Protein S100-A10 = Protein S100-A10 (UniProt P60903); test: cross-link between two proteins; cross-linking mass spectrometry
# [2] = target: Phosphoglycerate kinase 2 (UniProt P07205); test: co-fractionation; co-fractionation; cross-linking mass spectrometry
# Chain of Phosphoglycerate kinase 2 (P07205 whole entry): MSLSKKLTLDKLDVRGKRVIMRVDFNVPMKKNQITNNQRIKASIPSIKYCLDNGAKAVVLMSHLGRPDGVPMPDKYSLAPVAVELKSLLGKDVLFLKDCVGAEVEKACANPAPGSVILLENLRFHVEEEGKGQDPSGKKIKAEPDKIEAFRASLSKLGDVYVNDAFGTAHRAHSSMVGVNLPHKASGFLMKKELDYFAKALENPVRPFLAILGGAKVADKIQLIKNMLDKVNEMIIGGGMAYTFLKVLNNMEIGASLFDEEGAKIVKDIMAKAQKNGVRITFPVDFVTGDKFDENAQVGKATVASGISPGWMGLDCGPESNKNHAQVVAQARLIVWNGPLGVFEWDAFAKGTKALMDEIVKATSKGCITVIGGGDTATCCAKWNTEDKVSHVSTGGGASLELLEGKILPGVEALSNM
# [3] = target: 26S proteasome non-ATPase regulatory subunit 5 (UniProt Q16401); test: cross-link between two proteins; cross-linking mass spectrometry; two-hybrid or complementation screen
# Chain of 26S proteasome non-ATPase regulatory subunit 5 (Q16401 whole entry): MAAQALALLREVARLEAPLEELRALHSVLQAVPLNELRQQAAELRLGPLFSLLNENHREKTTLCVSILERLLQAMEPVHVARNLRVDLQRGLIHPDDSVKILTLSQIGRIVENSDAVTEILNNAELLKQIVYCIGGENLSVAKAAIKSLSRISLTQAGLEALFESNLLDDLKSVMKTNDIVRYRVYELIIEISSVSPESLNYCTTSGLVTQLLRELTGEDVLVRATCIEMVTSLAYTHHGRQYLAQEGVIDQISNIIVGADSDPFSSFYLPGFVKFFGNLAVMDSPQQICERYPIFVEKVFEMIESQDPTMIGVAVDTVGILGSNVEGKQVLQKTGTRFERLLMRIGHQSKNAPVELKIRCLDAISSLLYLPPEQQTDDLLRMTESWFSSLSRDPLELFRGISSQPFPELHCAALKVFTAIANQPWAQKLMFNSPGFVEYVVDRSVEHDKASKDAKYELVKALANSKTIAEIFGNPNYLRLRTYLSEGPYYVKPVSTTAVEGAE
# Chain of T-complex protein 1 subunit delta (P50991 whole entry, stated change not applied, one chain of several): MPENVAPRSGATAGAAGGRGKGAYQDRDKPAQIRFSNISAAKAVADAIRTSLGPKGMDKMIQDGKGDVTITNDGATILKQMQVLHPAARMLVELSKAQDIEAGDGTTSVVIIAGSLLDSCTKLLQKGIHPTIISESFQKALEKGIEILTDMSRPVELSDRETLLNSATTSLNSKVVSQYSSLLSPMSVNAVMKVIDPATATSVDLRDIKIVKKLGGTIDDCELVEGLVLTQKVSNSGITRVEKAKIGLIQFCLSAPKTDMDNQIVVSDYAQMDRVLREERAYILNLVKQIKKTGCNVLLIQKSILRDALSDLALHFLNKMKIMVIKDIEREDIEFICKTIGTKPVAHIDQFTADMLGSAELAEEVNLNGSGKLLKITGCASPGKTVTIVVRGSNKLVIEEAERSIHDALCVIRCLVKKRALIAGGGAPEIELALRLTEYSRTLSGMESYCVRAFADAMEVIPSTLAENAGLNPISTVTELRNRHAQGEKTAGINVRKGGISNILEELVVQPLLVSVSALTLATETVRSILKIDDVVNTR
# Chain of Coatomer subunit gamma-1 (Q9Y678 whole entry): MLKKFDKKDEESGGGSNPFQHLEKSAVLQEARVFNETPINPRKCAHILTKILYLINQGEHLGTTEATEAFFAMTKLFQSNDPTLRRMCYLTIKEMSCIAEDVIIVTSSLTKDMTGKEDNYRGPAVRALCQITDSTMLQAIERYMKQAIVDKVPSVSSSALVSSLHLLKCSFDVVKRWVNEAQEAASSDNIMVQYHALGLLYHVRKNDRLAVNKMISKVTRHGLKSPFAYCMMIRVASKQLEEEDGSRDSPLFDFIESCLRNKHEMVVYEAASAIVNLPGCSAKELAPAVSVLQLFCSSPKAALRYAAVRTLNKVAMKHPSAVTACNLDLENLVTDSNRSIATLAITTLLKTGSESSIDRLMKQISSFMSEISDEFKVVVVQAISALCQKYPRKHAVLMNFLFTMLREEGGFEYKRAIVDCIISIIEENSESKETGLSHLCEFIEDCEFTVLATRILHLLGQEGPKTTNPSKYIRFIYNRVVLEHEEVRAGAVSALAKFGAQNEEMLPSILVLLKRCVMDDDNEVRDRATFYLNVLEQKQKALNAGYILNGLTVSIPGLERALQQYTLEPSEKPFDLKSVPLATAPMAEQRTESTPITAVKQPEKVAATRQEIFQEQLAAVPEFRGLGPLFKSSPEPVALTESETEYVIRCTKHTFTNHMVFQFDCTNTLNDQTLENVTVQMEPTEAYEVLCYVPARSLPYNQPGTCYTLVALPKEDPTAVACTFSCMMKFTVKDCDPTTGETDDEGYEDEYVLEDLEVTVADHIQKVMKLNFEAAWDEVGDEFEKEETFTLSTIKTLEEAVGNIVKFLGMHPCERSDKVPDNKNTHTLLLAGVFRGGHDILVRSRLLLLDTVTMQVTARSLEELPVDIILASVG
# Chain of Protein S100-A10 (P60903 whole entry): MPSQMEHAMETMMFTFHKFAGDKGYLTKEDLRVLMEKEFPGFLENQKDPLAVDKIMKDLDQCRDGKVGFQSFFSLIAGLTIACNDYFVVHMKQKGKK
substance,measurement,setting,value
"Coatomer subunit beta, P53618",listed as a hit,Coatomer subunit gamma-1,yes
"T-complex protein 1 subunit gamma, P49368",listed as a hit,[1],yes
"Putative annexin A2-like protein, A6NMY6",listed as a hit,Protein S100-A10,yes
"Phosphoglycerate kinase 1, P00558",listed as a hit,[2],yes
"26S proteasome regulatory subunit 7, P35998",listed as a hit,[3],yes
